Rows were chosen to be rich in hits. Some 10% of all compounds tested hit in one or more screens of this group.
CtBP-E1A inh: CtBP/E1A binding inhibition | AlphaScreen GST-E1A/His-CtBP binding, 1536-well; active compounds read low | activity change, % (concentration not given with the values) | actives 0.49% (n = 340,000) | AID 651724; in the data active means activity change below about -65%; inconclusive means mostly about -30% to -63%; further: on the % scale 0 is the no-effect control and ±100 the full control effect
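GST-E1A and His-tagged CtBP (125 nM each as 5X stock) were preincubated with pin-transferred compound for 2 h at 37 °C in the dark, then glutathione donor and nickel acceptor beads were added for 1 h before AlphaScreen reading.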
G9a inh: blocks human histone lysine methyltransferase G9a | G9a H3K9 monomethylation, AlphaScreen, 2 h | Q96KQ7 | AID 504332 | actives 8.8% (n = 350,000) | Potency, µM (top dose mostly 102 µM), without a hit: at the highest dose activity, negative = inhibition, actives largely listed as inhibitors; further: potency means the concentration at half of the fitted maximal effect; on the % scale 0 is the no-effect control and ±100 the full control effect; nearly all actives have a fitted effect of over 75% in size
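Step 1: enzyme (final 20 nM) with compound, 15 min RT. Step 2: substrate peptide 500 nM and SAM 20 uM, 2 h RT. Step 3: anti-H3K9me1 antibody and AlphaScreen beads, 10 min, then plate read.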
BAZ2B block: inhibitors of human BAZ2B bromodomain. Q9UIF8. AlphaScreen BAZ2B-H3K14Ac peptide displacement. Potency, µM (titrated, usually from 114 µM), for inactives: top-dose activity change, negative = inhibition, actives largely listed as inhibitors. actives 4.4% (n = 360,000); further: potency means the concentration at half of the fitted maximal effect; on the % scale 0 is the no-effect control and ±100 the full control effect; nearly all actives have a fitted effect of over 60% in size
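In this displacement format the biotinylated H3(5-23) peptide acetylated at Lys14 serves as ligand at 50 nM, with BAZ2B at 50 nM in PBS pH 7.4 containing 0.01% Tween-20. Donor and acceptor beads are 10 ug/mL final.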
Six1-Eya2 blk: inhibitors of human Six1/Eya2 interaction; Q15475+O00167; AlphaScreen GST-Six1/His-Eya2 binding, biochemical; active compounds read low; activity change, % (no concentration beside the values); actives 0.56% (n = 360,000); in the data active means activity change below about -65%; inconclusive means mostly about -30% to -63%; further: on the % scale 0 is the no-effect control and ±100 the full control effect
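AlphaScreen with GST-Six1 and His-Eya2 (5X mix: 250 nM and 500 nM), glutathione donor and nickel acceptor beads; buffer 50 mM Tris pH 8.0, 300 mM NaCl, 1 mM TCEP; 1 h at 37 C in the dark.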
JMJD2A Tudor inh: blocks the human JMJD2A Tudor domain | O75164 | AlphaScreen JMJD2A-Tudor / H3K4me3 peptide binding | Potency, µM (doses to about 114 µM), inactives show at the top dose activity change, negative = inhibition, usual class: inhibitors | actives 4.4% (n = 390,000); further: potency means the concentration at half of the fitted maximal effect; on the % scale 0 is the no-effect control and ±100 the full control effect; nearly all actives have a fitted effect of over 50% in size
HP1b chromo inh: HP1-beta chromodomain-methylated histone interaction inhibition | AlphaScreen HP1-beta / biotin-H3K9me3 peptide binding | actives 0.56% (n = 390,000) | AID 540317 | Potency, µM (top dose mostly 114 µM), inactives show at the top dose activity change, negative = inhibition, actives largely listed as inhibitors | P83916; further: potency means the concentration at half of the fitted maximal effect; nearly all actives have a fitted effect of over 70% in size
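AlphaScreen: HP1-beta (50 nM) preformed 30 min with biotin-H3(1-18)K9me3 peptide (50 nM) in PBS pH 7.4, 0.01% Tween-20. Compound added for 30 min at RT, then streptavidin donor/nickel chelate acceptor beads (10 ug/mL) for 30 min.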
Numbers without * were called inactive; ? = inconclusive; / = no result shown; ! = a repeat was not active; [ ] = remark or other dose. Unless noted, the call rests on the fitted dose curve; in most records, active means well fitted inhibition curve with a large enough effect; inconclusive means small, poorly fitted or top-dose-only effect; inactive means no such curve, though single readings can be large or run the other way.

SMILES | CtBP-E1A inh | G9a inh | BAZ2B block | Six1-Eya2 blk | JMJD2A Tudor inh | HP1b chromo inh
Cc1cc(N2CCOCC2)nc2ccc(NC(=S)N3CCCCC3C)cc12 (centres undefined) | -25 | 45µM* | / | -26 | ? | -2%
CCOc1ccccc1NS(=O)(=O)c1ccc(N2CCCCS2(=O)=O)cc1 | / | 4%[59 µM] | -4% | / | -18% | -6%
COc1ccc(-c2nnc3n2N=C(c2ccc(OC)c(OC)c2)CS3)c(OC)c1 | / | / | / | / | -15% | /
CCCC1=[N+](CC(C)=O)CCn2c(C)ccc21 | / | 32µM* | -28% | -8 | -35% | 44%
CC(C)[C@H](N)c1nnc2n1N=C(c1ccc(Cl)cc1)CS2 | 0 | ? | -10% | 4 | 8% | 43%
Cc1cccn2c(=O)cc(CSc3nnc(NC(=O)COc4ccccc4)s3)nc12 | / | -27%[12.7 µM] | 28µM* | / | 56µM* | 36%[57 µM]
COC(Cn1c2c(c3cc(C)ccc31)CCCC2NCc1ccccc1)OC (centres undefined) | / | 45µM* | 40µM* | -12 | ? | 4%
O=C(NCc1ccc(F)cc1)n1c(-c2ccccc2)c(P(=S)(c2ccccc2)c2ccccc2)c2ccccc21 | / | / | / | / | -12% | /
CCc1ccc(C(=O)CSC2=C(C#N)C(c3ccco3)C(C(C)=O)=C(C)N2)cc1 (centres undefined) | / | 40µM* | -3%[57.1 µM] | / | -10% | 49%
COc1cc(/C=C2\C(=O)N(c3cccc(C(=O)O)c3)N=C2C)ccc1OCc1ccccc1 | -14 | / | / | -5 | / | /
Cc1c(C)n(Cc2ccc(Cl)cc2)c2ccc(C(=O)NCCN3CCOCC3)cc12 | -19 | ? | 45µM* | -14 | ? | -8%
Oc1ccc(C=NNC(=S)Nc2ccc(F)cc2)c(O)c1 | -93* | / | / | -80* | ? | 19%
CCOc1ccc(CNc2cccc(SC)c2)cc1 | -9 | 28µM* | 40µM* | -8 | 3.2µM* | 45µM*
CCOc1ccc2nc(N3C(=O)CNC3=S)sc2c1 | -5 | 8% | -21% | -23 | -15% | 32%
CCOC(=O)C1CCN(C(c2ccccc2OC)c2c(O)cc(C)n(CCOC)c2=O)CC1 (centres undefined) | / | 3%[59 µM] | 2% | / | -4% | 42%[57 µM]
COc1ccc(NC(=S)NNS(=O)(=O)c2ccc3ccccc3c2)c(OC)c1 | 2 | / | ? | 2 | 25µM* | ?
Nc1nc(CN2CCOCC2)cs1 | 3 | 24%[12.7 µM] | 1% | -2 | 22µM* | -6%
CCC1=C(c2ccc(C)cc2)S(=O)(=O)N=C1N1CCC(C(=O)NCCc2ccc(Cl)cc2)CC1 | / | -6%[59 µM] | -2% | / | -12% | 31%
COc1ccccc1NC(=O)CC(NCc1ccccc1)C(=O)O (centres undefined) | 6 | ? | ? | 3 | 11µM* | -9%
COc1cc(NC(=O)c2cc([N+](=O)[O-])ccc2NC(=O)CNCc2ccccn2)cc(OC)c1 | -84* | 0% | ? | -91* | 79µM* | 6%
O=C(O)c1ccc(Nc2nc(-c3cccnc3)nc3ccccc23)cc1 | / | 56µM* | -1% | / | / | /
Cc1ccc(-n2ncc(C(=O)NCC3CCN(C4CCCC4)C3)c2C2CCN(C(=O)OC(C)(C)C)CC2)cc1 (centres undefined) | -14 | 71µM* | ? | 3 | -30% | 47%
c1cc(OCCCN2CCCCC2)ccc1CN1CCCCC1 | -6 | 6% | -16% | 21 | -10% | 15%
Oc1ccccc1N1CCN(c2ncnc3scc(-c4ccccc4)c23)CC1 | -5 | ? | -25% | -7 | ? | -24%
CN1CC(=O)N(CC(=O)Nc2ccc(N(C)C)cc2)c2ccccc2C1=O | 3 | 14µM* | 50µM* | 2 | -27% | 18%
O=C(OCC(O)C1OC(c2ccccc2)OC(COC(=O)c2ccccc2)C1O)c1ccccc1 (centres undefined) | -6 | / | / | -4 | / | /

Bioassay records from PubChem BioAssay.
